Screening results from PubChem BioAssay.
Rows were chosen to be rich in hits. Some 12% of all compounds tested hit in one or more screens of this group.
G9a inh: inhibitors of human histone lysine methyltransferase G9a; Q96KQ7; G9a H3K9 monomethylation, AlphaScreen, 2 h; Potency, µM (titrated, usually from 102 µM), without a hit: at the top dose activity, negative = inhibition, most hits filed as inhibitors; 8.8% of 350,000 active; further: on the % scale 0 is the no-effect control and ±100 the full control effect; nearly all actives have a fitted effect of over 75% in size
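AlphaScreen read-out: biotin-H3K9 peptide (500 nM) methylation by 20 nM enzyme with 20 uM SAM, 2 h at room temperature after 15 min compound preincubation; anti-monomethyl H3K9 antibody plus donor/acceptor beads, 10 min dark.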
JMJD2A Tudor inh: JMJD2A Tudor domain (human) inhibition; AlphaScreen JMJD2A-Tudor / H3K4me3 peptide binding; 4.4% of 390,000 active; Potency, µM (top dose mostly 114 µM), inactives show top-dose activity change, negative = inhibition, most hits filed as inhibitors; O75164; AID 504339; further: on the % scale 0 is the no-effect control and ±100 the full control effect; nearly all actives have a fitted effect of over 50% in size
Sfp PPTase inh: blocks B. subtilis Sfp PPTase activity; Potency, µM, for the others: largest response in the series, negative = inhibition, hits mostly inhibitors; 3.5% of 310,000 active; Q9F4F7; Biochemical Sfp PPTase activity, qHTS;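 further: the enzyme is Sfp with the accession as filed and its product quenches rhodamine fluorescence; 0% = enzyme reaction without inhibitor and -100% = no enzyme wells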
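After 15 min at room temperature with compound, 15 nM Sfp received 5 uM rhodamine-CoA plus 12.5 uM BHQ-2-ybbR (50 mM Hepes pH 7.6, 10 mM MgCl2). Rate came from the fluorescence difference over 30 min, ex 525/em 598 nm.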
HP1b chromo inh: HP1-beta chromodomain-methylated histone interaction inhibition. Potency, µM (series often up to 114 µM), inactives show top-dose activity change, negative = inhibition, usual class: inhibitors. AID 540317. P83916. AlphaScreen HP1-beta / biotin-H3K9me3 peptide binding. 0.56% of 390,000 active; further: nearly all actives have a fitted effect of over 70% in size
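AlphaScreen: HP1-beta (50 nM) preformed 30 min with biotin-H3(1-18)K9me3 peptide (50 nM) in PBS pH 7.4, 0.01% Tween-20. Compound added for 30 min at RT, then streptavidin donor/nickel chelate acceptor beads (10 ug/mL) for 30 min.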
BAZ2B block: BAZ2B (human) inhibition | Potency, µM (doses to about 114 µM), inactives show at the highest dose activity change, negative = inhibition, usual class: inhibitors | AlphaScreen BAZ2B-H3K14Ac peptide displacement | 4.4% of 360,000 active | AID 504333 | Q9UIF8; further: on the % scale 0 is the no-effect control and ±100 the full control effect; nearly all actives have a fitted effect of over 60% in size
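Multi-concentration screen (max 110 uM) measuring displacement of acetylated histone H3 peptide from BAZ2B by AlphaScreen, using 50 nM protein, 50 nM peptide and 10 ug/mL streptavidin donor plus Ni-chelate acceptor beads.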
Numbers without * were called inactive; ? = inconclusive; nt = no result shown; [ ] = remark or other dose. The call rests on the fitted dose curve; in most records, active means well fitted curve in the direction sought with a large enough effect; inconclusive means small, poorly fitted or top-dose-only effect, or another doubt; inactive means no such curve, though single readings can be large; an effect the other way counts as inactive or inconclusive. Potency means the concentration at half of the fitted maximal effect.

SMILES | G9a inh | JMJD2A Tudor inh | Sfp PPTase inh | HP1b chromo inh | BAZ2B block
O=P(O)(O)OC1[C@H](O)[C@H](OP(=O)(O)O)C(OP(=O)(O)O)[C@H](OP(=O)(O)O)[C@H]1O (some centres undefined) | 15%[2.33 µM] | nt | 15% | nt | nt
NS(=O)(=O)c1ccc(NC(=O)CSc2ccccn2)cc1 | -48%[59 µM] | -1% | 79µM* | 32% | 2%
CCOC(=O)c1cc(-c2ccc(C)cc2)n(CC(=O)NC2CCCCCC2)c1C | -5%[59 µM] | -14% | nt | 15% | 1%
Cn1ncc(S(=O)(=O)Cc2ccccc2)c(Cl)c1=O | nt | -28% | 6.3µM* | -25% | ?
COc1ccc(-n2nnnc2Sc2ccc(S(=O)(=O)N3CCOCC3)cn2)cc1 | 1.8µM* | 22µM* | 45µM* | ? | -2%
CN(C)c1ccc(CNC(=O)c2ccc(CNc3c(N4CCCCC4)c(=O)c3=O)cc2)cc1 | 45µM* | ? | 5% | 7% | -9%
CCOc1ccc(N2C(=O)/C(=C/c3cccs3)N(CC(=O)OC)C2=S)cc1 | 8% | -4% | 9% | 19% | -28%
CN(Cc1ncc[nH]1)C(=O)CC1C(=O)NCCN1Cc1c(F)cccc1Cl (centres undefined) | -9% | -6% | ? | 34% | -9%
Cn1c(C(=O)Nc2ccccc2)cc2sccc21 | 1.6µM* | -29% | -5% | 5% | ?
Cc1ccc2nc(Cl)c3cc(C(=O)N(CCN(C)C)Cc4ccco4)sc3c2c1 | 50µM* | 45µM* | -10% | ? | nt
COc1cc2c(cc1NC(=O)CSc1ccccn1)oc1ccccc12 | -5%[59 µM] | -8% | 45µM* | 16% | 4%
CC(NC(=O)c1cc([N+](=O)[O-])cc([N+](=O)[O-])c1)c1ccc(-n2ccnc2)cc1 (centres undefined) | ? | -33% | 14% | 6% | ?
O=C(c1cccc(NS(=O)(=O)c2ccc(Br)cc2)c1)N1CCN(c2ccccc2O)CC1 | 50µM* | -33% | nt | 6% | -28%
COc1ccc(NC(=O)C(CC(=O)O)C(C)c2ccccc2)cc1 (centres undefined) | -38% | 14µM* | 13% | -17% | 7%
O=C(N/N=C/c1ccc(O)c(O)c1)c1cccc(S(=O)(=O)N2CCCCC2)c1 | 50µM* | ? | -23% | 5% | ?
Cc1ccc(-n2c(CCC(=O)O)ccc2-c2cccs2)cc1Cl | 13µM* | ? | nt | 1% | ?
COc1ccc(C2Nc3ccccc3C(=O)N2Cc2cccc(Cl)c2)cc1COc1ccc(NC(C)=O)cc1 (centres undefined) | nt | -31% | nt | nt | nt
CC(NCc1ccc(N(C)C)cc1)C1CC2CCC1C2 (centres undefined) | 50µM* | 89µM* | 4% | -21% | ?
CC(=O)c1cccc(OCC(O)CNCCOc2ccc(C)cc2)c1 (centres undefined) | 40µM* | 4µM* | -18% | -5% | 50µM*
CCOC(=O)C1=C(C)OC(N)=C(C#N)C1c1cc(SCC)oc1C (centres undefined) | 45µM* | -18% | 11% | 21% | ?
CCCCOC(=O)CSc1nc2c(c(=O)[nH]c(=O)n2C)n1C/C=C(\C)Cl | 16µM* | 0% | -3% | -9% | 8%
O=c1c(-c2ccc(F)cc2)nc2cnc(N3CCOCC3)nc2n1C[C@H]1CCCO1 | 9%[12.7 µM] | nt | 21% | nt | nt
Cc1cc2c(cc1C)NC(CC(=O)Nc1cccc(C)c1C)C(=O)N2 (centres undefined) | 5%[59 µM] | -7% | nt | 32% | -2%
Cc1ccc(-c2noc(C3CCCN(S(=O)(=O)c4ccc(S(=O)(=O)N(C)C)cc4)C3)n2)o1 (centres undefined) | 19%[59 µM] | -23% | 8% | 1% | 9%
COCCn1nnnc1CN1CCN(C(=O)c2ccco2)CC1 | 17% | -7% | 0% | 1% | 1%
CC1CCCCN1C(=O)CSc1n[nH]c(-c2ccccc2Cl)n1 (centres undefined) | -5%[59 µM] | -9% | nt | 24%[57 µM] | 5%
CC(Sc1nnc(CN2CCCC2)n1Cc1ccccc1)C(=O)Nc1ccc(F)cc1Cl (centres undefined) | nt | -21% | nt | 42% | nt
COc1cc(-c2nc3ccccn3c2/N=C/c2ccc(F)cc2)ccc1O | 35µM* | ? | 50µM* | ? | ?
O=C1c2ccccc2NC(c2cccc(F)c2)N1Cc1ccccc1 (centres undefined) | 16% | 17% | 0% | 47% | 16%
